# Test results: PubChem BioAssay AID463115 (University of Pittsburgh Molecular Library Screening Center, 2010)
# About 130 (0.059%) of roughly 220,000 compounds were called active. The full list was thinned out, with actives kept by preference. Unmarked numbers belong to inactive results. Rule as the data show it: active = inhibition above about 25%; inactive = the rest.
# Biological target: Furin (Homo sapiens) (UniProt P09958)
# Experiment: furin protease activity blockers – biochemical, fluorescence intensity, primary screen (AID 463115)
# Conditions: purified furin, fluorogenic substrate cleavage, hits give high values; at 30 µM unless noted
# Sequence of Furin (Homo sapiens) (P09958 108-714 limits assumed): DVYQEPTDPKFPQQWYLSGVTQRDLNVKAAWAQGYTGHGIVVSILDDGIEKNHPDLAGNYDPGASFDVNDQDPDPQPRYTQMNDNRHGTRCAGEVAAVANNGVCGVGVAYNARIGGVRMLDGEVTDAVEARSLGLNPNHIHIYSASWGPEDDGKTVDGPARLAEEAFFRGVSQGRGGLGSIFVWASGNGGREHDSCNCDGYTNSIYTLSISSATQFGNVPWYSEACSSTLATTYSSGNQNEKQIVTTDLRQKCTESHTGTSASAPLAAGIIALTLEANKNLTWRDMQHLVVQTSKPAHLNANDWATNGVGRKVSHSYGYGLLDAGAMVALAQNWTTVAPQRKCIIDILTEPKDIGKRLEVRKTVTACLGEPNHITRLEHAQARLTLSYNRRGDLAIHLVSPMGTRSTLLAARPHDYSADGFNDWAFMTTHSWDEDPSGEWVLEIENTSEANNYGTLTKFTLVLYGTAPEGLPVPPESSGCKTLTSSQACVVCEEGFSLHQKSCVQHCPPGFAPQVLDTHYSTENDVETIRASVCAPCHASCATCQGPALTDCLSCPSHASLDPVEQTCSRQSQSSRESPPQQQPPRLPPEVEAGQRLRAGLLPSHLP
row,Compound,inhibition
1,CCC(=O)NC(Nc1nc2ccc(C)cc2s1)(C(=O)OC)C(F)(F)F (stereo not given),-11.3% [at 20 µM]
2,COc1ccc(O)c(C=Nc2cc(C)on2)c1,-25.7%
3,CCC(=O)Nc1sc(C(=O)Nc2ccccc2)c(C)c1C(=O)OC,-21.3%
4,O=C(NN1C(=O)C2C(C1=O)C1C=CC2C12CC2)c1ccccc1Cl (stereo not given),-7.61%
5,CC(C)(C)NC(=O)c1cccc(NC(=O)Cc2ccc(Br)cc2)c1,-14.8%
6,CC1(C)CC(=O)C(CC(=O)N2CCC(Cc3ccccc3)CC2)C(=O)C1,-13%
7,CCN(C(=O)CSc1nnc2ccccn12)C1CCS(=O)(=O)C1 (stereo not given),-27.8%
8,Cc1cc(N=CC2=C(O)CCCC2=O)no1,42.3% (active)
9,CCO[C@H]1OC(C(=O)N2CCCCCCC2)=C[C@@H](c2ccc(C(F)(F)F)cc2)[C@@H]1CCCO,-28%
10,COCCN1C(=O)N[C@@H](CCc2ccccc2)[C@H](C(C)=O)[C@H]1C,-15.4%
11,O=S(=O)(c1ccc(F)cc1)N1CCN(Cc2ccccc2C(F)(F)F)CC1,-12.9%
12,C=CC(COCc1ccccc1)N(Cc1ccccc1)S(=O)(=O)c1ccccc1Br (stereo not given),-14.6%
13,CCCCNC(=O)N1CCN(S(C)(=O)=O)CC1,-17.1%
14,NS(=O)(=O)c1ccc(NC(=O)COC(=O)c2ccco2)cc1,-19.1%
15,CCOc1ccc(NC(=S)NC(=O)/C=C/c2ccc(OC)cc2)c([N+](=O)[O-])c1,-14.6%
16,O=C1N=C(N2CCc3ccccc3C2)S/C1=C\c1ccc(O)cc1,-5.76%
17,O=C(CNC(=O)COc1ccccc1)NCCc1ccccn1,-14%
18,CC(C)Oc1ccccc1C(=O)NC(CO)C(=O)O (stereo not given),-21.8%
19,Cc1cc(NC(=O)CSc2nc3ccccc3n2CC(C)C)no1,-16.9%
20,Cn1c(=O)c2c(ncn2CC(COCc2ccccc2Cl)OCc2ccccc2Cl)n(C)c1=O (stereo not given),-9.34% [at 20 µM]
21,CC1=C(C)C(=O)OC(C(C)C2CCC3C4CC=C5CC(OC6OC(COC7OC(CO)C(O)C(O)C7O)C(O)C(O)C6O)CC(O)C5(C)C4CCC23C)C1 (stereo not given),-28.1%
22,Cc1cc(Cl)c(S(=O)(=O)N(C)C)cc1OCC(N)=O,-12.9% [at 20 µM]
23,Cn1c(CCCOc2ccc(Cl)cc2Cl)n[nH]c1=S,-27%

row,Compound,inhibition
1,CSCC[C@H](NC(=O)OC(C)(C)C)C(=O)N/N=C/c1cc2ccc(C)cc2nc1Cl,-14.1%
2,CC1=C[C@H]2Cc3cc(C)cc(C)c3S(=O)(=O)[C@@H]2C=C1,-14.9%
3,O=C(NCc1ccco1)C(=O)c1cn(CC(=O)N2CCCCCC2)c2ccccc12,-16.3%
4,CCc1ccc(NC(=O)CC2C(=O)NCCN2C(=S)Nc2ccccc2)cc1 (stereo not given),-22.7%
5,CC(C)CCN1CCN(Cc2ccc(C(F)(F)F)cc2)CC1CCO (stereo not given),-11.2%
6,O=C(NCCc1ccccn1)c1cc(-c2ccc(Cl)cc2)nc2ccccc12,-20.1%
7,C=CCn1c(Cn2nnc3ccccc32)nnc1SCC(=O)N/N=C/c1cc(Br)cc(OC)c1O,1.52% [at 20 µM]
8,O=C(Nc1ccccc1C(=O)N1CCOCC1)c1ccc(Cl)cc1,-16.3%
9,O=C(CSc1nc2ccc([N+](=O)[O-])cc2[nH]1)c1ccc(Cl)cc1,-10.5%
10,CCOc1ncccc1C(=O)OCC(=O)NC1CC1,-17.7%
11,CC(C)(C)C(=O)OCc1nc(-c2ccc(O)c(O)c2)cs1,-19.6%
12,COc1ccc([N+](=O)[O-])cc1NC(=O)COC(=O)/C=C/c1ccco1,-30.9%
13,COc1cc(/C=N\NC(=O)c2nonc2N)c(OC)cc1Br,-19.8%
14,CNC(=S)N/N=C/c1cn(Cc2ccc(C)cc2)c2ccccc12,-4.13%
15,CC(C)c1cc(C(N)=O)c(NC(=O)c2cccc(COc3ccc(Br)cc3)c2)s1,-15.1% [at 20 µM]
16,Cc1ccc2nc(COc3ccc(N(C)S(=O)(=O)c4ccccc4)cc3)cc(=O)n2c1,-21.2%
17,CC12CN3CCN(CC(C3)/C1=N\NC(=O)c1ccccc1N)C2,-14.7%
18,CCOC(=O)Cn1c(=O)oc2cc(S(=O)(=O)NCC3CCCO3)ccc21 (stereo not given),-8.46%
19,CCCC1OC23CCCCC2C(C#N)(C#N)C1(C#N)C(=N)O3 (stereo not given),-12.5%
20,Clc1ccc(-c2nnc(-c3ccccc3)nc2N2CCSCC2)cc1,-4.61% [at 20 µM]
21,O=C(O)CC/C(=N\NC(=O)c1ccc(F)cc1)c1ccc(Br)cc1,-17.1%
22,NNC(=O)c1cnn(-c2ccccc2)c1C(F)(F)F,-29%
